Test results from ChEMBL document CHEMBL3988442, “University of Dundee, Small-Polar-MMV Screening Library” (2021).
About 950 (1.4%) of roughly 69,000 compounds showed an effect of 50% or more. The sample holds strong results, similar compounds and a random draw of the others, so the mix is not that of the screen.

System: Mycobacterium tuberculosis
Assay: Cornell M. t heat shock assay; also: in the data most compounds retested in dose-response had high values
Type: functional, organism-based
Design: dose or concentration left out as unconfirmed

Row | Structure (SMILES) | Percent Effect
1 | CN(C)S(=O)(=O)N1CCO[C@H]2[C@H](Oc3cccnc3)CC[C@@H]21.O=C(O)C(F)(F)F | -23.12%
2 | CCc1nc(CN2CCCC(N(C)CCc3cccs3)C2)no1 (centres undefined) | 22.05%
3 | Cn1cc(N2CCC3(CCN(Cc4nccs4)C3)C2=O)cn1.O=C(O)C(F)(F)F (centres undefined) | -0.6336%
4 | CC(C)CCn1c(=O)nc2n1C(=O)N(c1ccc(F)cc1)C2 | 4.203%
5 | CCOc1ccc(Br)cc1-c1cc(N)[nH]n1.Cl | 3.82%
6 | O=C(O)C(F)(F)F.O=C(c1ccnnc1)N1C[C@H]2CCC[C@@]2(COCc2ccccn2)C1 | -25.48%
7 | COCC1CN(Cc2ccc3c(c2)OCO3)Cc2ncn(C)c21.O=C(O)C(F)(F)F.O=C(O)C(F)(F)F (centres undefined) | -21.56%
8 | Cn1nccc1-c1nnn2c1COCC(CNCC1CC1)C2.O=C(O)C(F)(F)F.O=C(O)C(F)(F)F (centres undefined) | 30.33%
9 | CCOC1COC2(CCN(CC3CCOCC3)CC2)C1.O=C(O)C(F)(F)F (centres undefined) | -19.84%
10 | COc1cccc(CNC(C)C)c1OCc1ccc(C)cc1.Cl | 4.479%
11 | c1cc(-c2cncnc2)cc(-c2ccn(CC3CCNC3)n2)c1 (centres undefined) | 8.343%
12 | c1ccc(-c2nc3c(c(NCc4n[nH]c5c4CCC5)n2)CCNC3)cc1 | 105.2%
13 | CN1CCN(S(=O)(=O)c2ccccc2)Cc2cccnc21.O=C(O)C(F)(F)F | 19.11%
14 | Fc1ccccc1CC1CCN(Cc2ccccn2)CC1 | 54.97%
15 | CN1CC(=O)N(c2ccsc2)CC12CCN(C(=O)N1CCCC1)C2.O=C(O)C(F)(F)F (centres undefined) | -15.35%
16 | Cc1nn(CC(=O)Nc2ccc(F)cc2)c(N)c1C#N | 51.75%
17 | Cc1cnc2cc(C3CCN(C(=O)c4ccncc4)CC3)[nH]c2n1 | 11.57%
18 | Cc1cc(C(F)(F)F)nc(CCNC(C)Cn2ccnc2)n1 (centres undefined) | 103.9%
19 | Cc1nc(C2CCCN2Cc2nccn2CC(F)(F)F)no1 (centres undefined) | -9.202%
20 | COCCN(C)c1ccc(NCc2cscn2)nc1 | 13.97%
21 | O=C(NC1CC1)C1=CC2(CCN(CC3CC3)CC2)c2ccccc21.O=C(O)C(F)(F)F | -12.48%
22 | Cc1cn2c(n1)C(CNCC1=Cc3cc(Cl)ccc3OC1)CCC2 (centres undefined) | 99%
23 | CC(NCCc1nccn1Cc1ccccc1)c1cccs1 (centres undefined) | 34.94%

Row | Structure (SMILES) | Percent Effect
24 | COCCO[C@@H]1CCN(C(=O)c2ccc(C)o2)[C@@H]1Cc1cnn(C)c1 | 11.53%
25 | CCOCCCn1c(NC(=O)c2cc(C)no2)nc2ccccc21 | 4.963%
26 | Cc1ccc(C(CCNCCN(C)C)C2CCOC(C)(C)C2)cc1.O=C(O)C(=O)O (centres undefined) | 1.762%
27 | O=c1c(-c2ccnc(N3CCCC[C@@H]3CO)n2)cnc2sccn12 | -1.826%
28 | CCN1Cc2ccccc2N(C(=O)C2CCC2)CCC1=O | 52.52%
29 | Cl.N[C@@H](Cc1ccccc1)c1nnc(S(=O)(=O)Cc2cccc(Cl)c2)o1 | -4.264%
30 | c1ccc(C2CCCN(c3cncc(-n4cccn4)n3)CC2)cc1 (centres undefined) | 6.437%
31 | c1ccc2oc(CN3CCCC3c3noc(C4CC4)n3)nc2c1 (centres undefined) | 17.43%
32 | O=C(N1CCCC1)N1CCC2(CC1)CN(c1cccnc1)C(=O)CO2.O=C(O)C(F)(F)F | -4.597%
33 | Cc1cccc2c1OCCCC2NCc1nnc2n1CCCCC2 (centres undefined) | -4.885%
34 | COc1c(C)cnc(CNCC(C)C)c1C | -4.994%
35 | Cc1ccccc1-n1cc(-c2ccnc(N3CCCC(O)C3)n2)cn1 (centres undefined) | 0.7216%
36 | O=C(NC1CC1)[C@@]12CCO[C@@H]1CCN(Cc1ccc3c(c1)OCO3)C2.O=C(O)C(F)(F)F | 3.117%
37 | Cc1ccc(CN(CCCn2ccnc2)Cc2cnc(N(C)C)nc2)s1.O=C(O)CC(O)(CC(=O)O)C(=O)O | -30.9%
38 | O=C(NCc1ccccn1)[C@@H]1COC[C@H]2CN(C3CCOCC3)C[C@H]21.O=C(O)C(F)(F)F.O=C(O)C(F)(F)F | 0.9957%
39 | CCc1cc(=O)[nH]c(-n2nc(C3CC3)cc2NC(=O)C2CC2)n1 | 103.7%
40 | COC1COC2(CCN(Cc3cccc(Cl)c3)CC2)C1.O=C(O)C(F)(F)F (centres undefined) | -14.26%
41 | CN1CCCCC1c1ncc2c(n1)CCN(Cc1ccccc1Cl)C2 (centres undefined) | 87.15%
42 | CN(Cc1cccc(F)c1)C(=O)CS(=O)(=O)Cc1ccc(Cl)c(Cl)c1 | 52.33%
43 | Cn1cnc2c1CCN(Cc1csc(-c3ccccc3F)n1)C2 | 47.56%
44 | Cc1cc(C)n(C2CN(Cc3nc4cc(Cl)ccc4n3C)C2)n1 | 97.92%
45 | COCCO[C@@H]1CCN(C(=O)c2ccc(C)o2)[C@@H]1Cc1cccnc1.O=C(O)C(F)(F)F | 104.5%
46 | Cc1nc(C)n(CC2CCCN2Cc2nc(N)c3ccccc3n2)n1 (centres undefined) | 90.98%

Row | Structure (SMILES) | Percent Effect
47 | CSc1ccc(C(=O)N2CC(=O)N(Cc3ccccc3)CC(O)C2)cc1 (centres undefined) | 28.35%
48 | O=C(O)C(F)(F)F.O=C(c1cccnc1)N1CCc2ncnc(C3CCOC3)c2CC1 (centres undefined) | 8.544%
49 | COCCN1CCc2cc(C(=O)NC(C)C)c(NCC3CC3)nc2CC1.O=C(O)C(F)(F)F.O=C(O)C(F)(F)F | -25.1%
50 | Cc1nc(CN2CCC3(C2)CN(Cc2ccco2)C3)cs1 | 18.48%
51 | Cn1nnc2c1C(COCc1cccnc1)CN(Cc1ccoc1)C2.O=C(O)C(F)(F)F.O=C(O)C(F)(F)F (centres undefined) | -46.31%
52 | Cc1cs/c(=N\C(=O)c2c3c(nc4onc(C)c24)CCC3)[nH]1 | -0.1888%
53 | O=C(O)C(F)(F)F.O=C([C@H]1C[C@H]2OCC[C@H]2N(C(=O)c2ccncc2)C1)N1CCCC1 | -34.63%
54 | O=C(c1cscn1)N1CC[C@H]2C[C@H](c3nnc(C4CC4)o3)O[C@@H]2C1 | 27.2%
55 | O=C(O)C(F)(F)F.O=C(O)C(F)(F)F.c1cncc(COCc2nnn3c2CN(Cc2ccsc2)CC3)c1 | -26.71%
56 | Cn1ncc2c(=O)[nH]c(CN3CCCC3c3cccs3)nc21 (centres undefined) | 80.29%
57 | Cc1ncccc1NC(=O)[C@@H]1CCO[C@@H]2CCN(c3ccccc3)C[C@@H]21.O=C(O)C(F)(F)F.O=C(O)C(F)(F)F | 12.9%
58 | O=C(O)CC(O)(CC(=O)O)C(=O)O.O[C@@]1(c2ccccn2)CC[C@H]2CN(Cc3cccc(Cl)c3Cl)C[C@H]21 | 14.33%
59 | Cc1cc(C)n(CC2CCCN2CC(=O)Nc2nncs2)n1 (centres undefined) | -43.1%
60 | COc1ccc(-c2cc(C3CCNCC3)ccn2)cc1.Cl | -16.31%
61 | CNC(=O)CN1CCOCC2(CN(CCC(F)(F)F)CCO2)C1.O=C(O)C(F)(F)F.O=C(O)C(F)(F)F (centres undefined) | -25.1%
62 | COCCN1CCC2(CCN(c3ncccn3)CC2)C1=O.O=C(O)C(F)(F)F | -21.42%
63 | CN(C)C(=O)CNC(=O)c1ccc2ccc(N(C)CC3CC3)n2c1 | 51.54%
64 | O=C1CCCC2=C1C(c1ccc(Cl)cc1Cl)Nc1nonc1N2 (centres undefined) | 15.96%
65 | CCn1nc(C)c(CN(C)S(=O)(=O)c2cnn(C)c2)c1C | 0.2173%
66 | O=C(O)C(F)(F)F.O=C(c1c[nH]cn1)N1CCC(F)(F)C2(CCN(c3ncccn3)C2)C1 (centres undefined) | -10.36%
67 | O=C1CCNC(=O)N1CC(=O)N1CCC1c1ccc(F)cc1 (centres undefined) | 51.34%
68 | Cc1n[nH]c(C)c1CCC(=O)N[C@@H]1CCC[C@@H](Oc2ccccc2)[C@@H]1O | -15.12%
69 | CC(C)N(CCNc1nc(C2CCCC2)nc2c1cnn2C)C(C)C | 102.6%

Row | Structure (SMILES) | Percent Effect
70 | O=C(O)C(F)(F)F.O=C(O)C(F)(F)F.c1cncc(OCC2CN(Cc3ccsc3)Cc3nccn3C2)c1 (centres undefined) | -18.26%
71 | COCCN1C[C@@H]2[C@@H](OC)CCN(C(=O)Cc3ccsc3)[C@@H]2C1.O=C(O)C(F)(F)F | -5.727%
72 | COc1cccc(CN2CC(O)CN(C(=O)C3CC3)CC2=O)c1OC (centres undefined) | 31.08%
73 | CNc1cc(CCNS(=O)(=O)c2ccccc2)nc(-c2ccccn2)n1 | 99.14%
74 | CC(=O)N1N=C(c2cccs2)OC1C(=O)Nc1ccccc1 (centres undefined) | 6.727%
75 | CCOCC1CN(c2ccncn2)Cc2cnn(CC3CC3)c21.O=C(O)C(F)(F)F.O=C(O)C(F)(F)F (centres undefined) | -24.31%
76 | COc1ccc(C2CCCCCN2S(=O)(=O)N(C)C)cc1 (centres undefined) | 68.3%
77 | CN(C)C(=O)N1C[C@@H]2CC[C@H](C1)N(Cc1nnc(-c3ccco3)o1)C2 | 3.686%
78 | COCC(=O)N1CCOCC2(CCN(Cc3cccs3)C2)C1.O=C(O)C(F)(F)F (centres undefined) | -21.04%
79 | CCCS(=O)(=O)N1CC(=O)N(Cc2cccc(OC)c2OC)CC(O)C1 (centres undefined) | 3.552%
80 | Cc1ccc(CN(CCCn2ccnc2)Cc2c(F)cccc2F)s1.O=C(O)CC(O)(CC(=O)O)C(=O)O | 103.6%
81 | O=C(O)C(F)(F)F.c1csc(CN2CCc3nnc(COc4cncnc4)n3CC2)c1 | -24.48%
82 | Cl.O=C(NC1CCCC1)c1cc(C2CCCNC2)n[nH]1 (centres undefined) | 2.974%
83 | CCC1(O)CCCN(c2ncnc3c2c(C)nn3C)C1 (centres undefined) | 10.34%
84 | COc1cccc2[nH]c(C(=O)N3CCNCC3C(N)=O)cc12.Cl (centres undefined) | -10.67%
85 | CCS(=O)(=O)N1CCC2(CCCN(Cc3cc(OC)ccc3F)C2)C1 (centres undefined) | 24.11%
86 | Cc1ccc(CN(Cc2nc3c(cnn3C)c(=O)[nH]2)C(C)C)s1 | -2.161%
87 | O=C(O)C(F)(F)F.O=C(c1ccco1)N1CC[C@@H]2CN(C3CCOCC3)CCO[C@@H]2C1 | 13.99%
88 | Cc1cc(NCCc2cnccn2)nc(-c2ccccc2O)n1 | 15.98%
89 | CN(C)c1ncc(-c2cc(C(=O)NCCO)n(CC3CC3)c2)cn1.O=C(O)C(F)(F)F | -4.821%
